According to the supplement of paper PMC8728848:
About 410 targets per protein were measured; listed, in parts, are those with the strongest signals and a random draw of the rest.

What was measured:
Experiment in all cases: glycan array binding signal (z-score within array); higher = stronger binding
Conditions in all cases: glycan notation: IUPAC condensed, linker removed
[1] = target: Fuc(a1-2)Gal(b1-4)GlcNAc(b1-3)[Fuc(a1-3)[Gal(b1-4)]GlcNAc(b1-6)]Gal(b1-4)Glc
Outline: (§1)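 Arrays were curated from the Consortium for Functional Glycomics database, 3228 in total, and kept only where the protein sequence was available. Binding is expressed as a within-array Z-score. This score was averaged across arrays of the same protein sequence at different concentrations or buffers and across linkers, and negative values can be read as non-binding.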

[2] = target: Fuc(a1-2)[Gal(a1-3)]Gal(b1-3)GlcNAc(b1-3)GalNAc
Outline: as §1

[3] = target: Fuc(a1-2)[GalNAc(a1-3)]Gal(b1-3)GalNAc(b1-3)Gal(a1-4)Gal(b1-4)Glc
Outline: as §1

[4] = target: Fuc(a1-2)[GalNAc(a1-3)]Gal(b1-3)GlcNAc(b1-6)GalNAc
Outline: as §1

[5] = target: Fuc(a1-2)[GalNAc(a1-3)]Gal(b1-4)GlcNAc(b1-2)Man(a1-3)[Fuc(a1-2)[GalNAc(a1-3)]Gal(b1-4)GlcNAc(b1-2)Man(a1-6)]Man(b1-4)GlcNAc(b1-4)GlcNAc
Outline: as §1

[6] = target: Fuc(a1-2)[GalNAc(a1-3)]Gal(b1-4)GlcNAc(b1-2)Man(a1-3)[Fuc(a1-2)[GalNAc(a1-3)]Gal(b1-4)GlcNAc(b1-2)Man(a1-6)]Man(b1-4)GlcNAc(b1-4)[Fuc(a1-6)]GlcNAc
Outline: as §1

[7] = target: Fuc(a1-3)[Gal(b1-4)]GlcNAc(b1-2)Man(a1-3)[Fuc(a1-3)[Gal(b1-4)]GlcNAc(b1-2)Man(a1-6)]Man(b1-4)GlcNAc(b1-4)GlcNAc
Outline: as §1

Fuc(a1-4)GlcNAc = target: Fuc(a1-4)GlcNAc
Outline: as §1

Gal(a1-2)Gal = target: Gal(a1-2)Gal
Outline: as §1

Gal(a1-3)Gal = target: Gal(a1-3)Gal
Outline: as §1

[8] = target: Gal(a1-3)Gal(b1-3)GlcNAc(b1-6)GalNAc
Outline: as §1

[9] = target: Gal(a1-3)Gal(b1-4)GlcNAc(b1-2)Man(a1-3)[Gal(a1-3)Gal(b1-4)GlcNAc(b1-2)Man(a1-6)]Man(b1-4)GlcNAc(b1-4)GlcNAc
Outline: as §1

[10] = target: Gal(a1-3)Gal(b1-4)[Fuc(a1-3)]GlcNAc
Outline: as §1

[11] = target: Gal(a1-3)Gal(b1-4)[Fuc(a1-3)]GlcNAc(b1-2)Man(a1-3)[Gal(a1-3)Gal(b1-4)[Fuc(a1-3)]GlcNAc(b1-2)Man(a1-6)]Man(b1-4)GlcNAc(b1-4)GlcNAc
Outline: as §1

Gal(a1-3)GalNAc = target: Gal(a1-3)GalNAc
Outline: as §1

[12] = target: Gal(a1-3)[Gal(a1-4)]Gal(b1-4)GlcNAc
Outline: as §1

[13] = target: Gal(a1-4)Gal(b1-3)GlcNAc(b1-2)Man(a1-3)[Gal(a1-4)Gal(b1-3)GlcNAc(b1-2)Man(a1-6)]Man(b1-4)GlcNAc(b1-4)GlcNAc
Outline: as §1

Gal(b1-3)Gal = target: Gal(b1-3)Gal
Outline: as §1

[14] = target: Gal(b1-3)GalNAc(a1-3)[Fuc(a1-2)]Gal(b1-4)GlcNAc
Outline: as §1

[15] = target: Gal(b1-3)GlcNAc(b1-2)[Gal(b1-3)GlcNAc(b1-6)]Man(a1-6)[Gal(b1-3)GlcNAc(b1-2)Man(a1-3)]Man(b1-4)GlcNAc(b1-4)GlcNAc
Outline: as §1

[16] = target: Gal(b1-3)GlcNAc(b1-3)Gal(b1-4)GlcNAc(b1-2)Man(a1-3)[Gal(b1-3)GlcNAc(b1-3)Gal(b1-4)GlcNAc(b1-2)Man(a1-6)]Man(b1-4)GlcNAc(b1-4)GlcNAc
Outline: as §1

[17] = target: Gal(b1-3)[Fuc(a1-4)]GlcNAc(b1-6)GalNAc
Outline: as §1

[18] = target: Gal(b1-4)GlcNAc(b1-2)Man(a1-3)[Gal(b1-4)GlcNAc(b1-2)Man(a1-6)]Man(b1-4)GlcNAc(b1-4)GlcNAc
Outline: as §1

[19] = target: Gal(b1-4)GlcNAc(b1-2)Man(a1-3)[Gal(b1-4)GlcNAc(b1-2)Man(a1-6)][Gal(b1-4)GlcNAc(b1-4)]Man(b1-4)GlcNAc(b1-4)[Fuc(a1-6)]GlcNAc
Outline: as §1

[20] = target: Gal(b1-4)GlcNAc(b1-2)[Gal(b1-4)GlcNAc(b1-6)]Man(a1-6)[Gal(b1-4)GlcNAc(b1-2)Man(a1-3)]Man(b1-4)GlcNAc(b1-4)[Fuc(a1-6)]GlcNAc
Outline: as §1

[21] = target: Gal(b1-4)GlcNAc(b1-3)Gal(b1-3)GlcNAc
Outline: as §1

[22] = target: Gal(b1-4)GlcNAc(b1-3)Gal(b1-4)GlcNAc(b1-2)Man(a1-3)[Gal(b1-4)GlcNAc(b1-3)Gal(b1-4)GlcNAc(b1-2)Man(a1-6)]Man(b1-4)GlcNAc(b1-4)GlcNAc
Outline: as §1

[23] = target: Gal(b1-4)GlcNAc(b1-3)Gal(b1-4)GlcNAc(b1-3)Gal(b1-4)GlcNAc
Outline: as §1

[24] = target: Gal(b1-4)GlcNAc(b1-3)Gal(b1-4)GlcNAc(b1-3)Gal(b1-4)GlcNAc(b1-2)Man(a1-3)[Gal(b1-4)GlcNAc(b1-3)Gal(b1-4)GlcNAc(b1-3)Gal(b1-4)GlcNAc(b1-2)Man(a1-6)]Man(b1-4)GlcNAc(b1-4)GlcNAc
Outline: as §1

[25] = target: Gal(b1-4)GlcNAc(b1-3)Gal(b1-4)GlcNAc(b1-3)Gal(b1-4)GlcNAc(b1-2)[Gal(b1-4)GlcNAc(b1-3)Gal(b1-4)GlcNAc(b1-3)Gal(b1-4)GlcNAc(b1-6)]Man(a1-6)[Gal(b1-4)GlcNAc(b1-3)Gal(b1-4)GlcNAc(b1-3)Gal(b1-4)GlcNAc(b1-2)Man(a1-3)]Man(b1-4)GlcNAc(b1-4)[Fuc(a1-6)]GlcNAc
Outline: as §1

[26] = target: Gal(b1-4)GlcNAc(b1-3)Gal(b1-4)GlcNAc(b1-3)GalNAc
Outline: as §1

[27] = target: Gal(b1-4)GlcNAc(b1-3)Gal(b1-4)GlcNAc(b1-6)[Gal(b1-3)]GalNAc
Outline: as §1

Gal(b1-6)Gal = target: Gal(b1-6)Gal
Outline: as §1

[28] = target: Gal3S(b1-4)[Fuc(a1-3)]GlcNAc6S
Outline: as §1

Gal3S4S(b1-4)GlcNAc = target: Gal3S4S(b1-4)GlcNAc
Outline: as §1

B1: SP16664B-bot-474-25-474 (Bacteroides ovatus) (protein)
chain: CEEDIEIGNKIDESSYLASTQLSGLLLDENTNKNSSVIELRNNEYSTNVVFRLSKLPQKGVDVQIAVEESYAAIYNTIHETDFEVFPAANVKIANNGTFVLAPDDKVTPSVKVTLTAFDGMEEDKTYIVPLTVTSSTEGVTFTETSKHMVLLVQDYRNKPNTNKGEDAVQTVLYFEVNDTNPLNALEFLTESGKYFFDHIVLFAANINWDPEKQRVYLANNENVQFLLDNNDKYLQPLRKAGMKIIISILGNHDEAGVAQLSDMGAREFARELAAYCRAYNLDGVAFDDEYSNSPDLSNPWLASPSAYAGSRLMYECKAVMPEKIVSLYNLGNMYSSSLQVIDGIEPGQYCDYAVADYGGAAGPGTGMTLKQCAGMSIELRRGSGNSSESTARSRKEAGYGYYMFFALDPSLYGSQVYRCQSVCKGLYDETLVYPSYYYKKNSTEREAIN
glycan array binding signal (z-score) [1]: -0.136
glycan array binding signal (z-score) [2]: -0.535
glycan array binding signal (z-score) [3]: -0.296
glycan array binding signal (z-score) [4]: -0.622
glycan array binding signal (z-score) [5]: 0.635
glycan array binding signal (z-score) [6]: 1.16
glycan array binding signal (z-score) [7]: 2.22
glycan array binding signal (z-score) (Fuc(a1-4)GlcNAc): 2.34
glycan array binding signal (z-score) (Gal(a1-2)Gal): 0.194
glycan array binding signal (z-score) (Gal(a1-3)Gal): -0.094
glycan array binding signal (z-score) [8]: 0.049
glycan array binding signal (z-score) [9]: 2.23
glycan array binding signal (z-score) [10]: -0.366
glycan array binding signal (z-score) [11]: 1.65
glycan array binding signal (z-score) (Gal(a1-3)GalNAc): -0.504
glycan array binding signal (z-score) [12]: -0.405
glycan array binding signal (z-score) [13]: 1.04
glycan array binding signal (z-score) (Gal(b1-3)Gal): -0.262
glycan array binding signal (z-score) [14]: -0.291
glycan array binding signal (z-score) [15]: 0.525
glycan array binding signal (z-score) [16]: -0.246
glycan array binding signal (z-score) [17]: 0.134
glycan array binding signal (z-score) [18]: -0.21
glycan array binding signal (z-score) [19]: -0.39
glycan array binding signal (z-score) [20]: -0.218
glycan array binding signal (z-score) [21]: -0.433
glycan array binding signal (z-score) [22]: 1.81
glycan array binding signal (z-score) [23]: -0.33
glycan array binding signal (z-score) [24]: 1.88
glycan array binding signal (z-score) [25]: 2.21
glycan array binding signal (z-score) [26]: 1.54
glycan array binding signal (z-score) [27]: 0.334
glycan array binding signal (z-score) (Gal(b1-6)Gal): -0.141
glycan array binding signal (z-score) [28]: 0.545
glycan array binding signal (z-score) (Gal3S4S(b1-4)GlcNAc): 0.303
